The values below come from ChEMBL document CHEMBL3988442, “University of Dundee, Small-Polar-MMV Screening Library” (2021).

The campaign covered roughly 69,000 compounds. About 50 (0.07%) showed an effect of 50% or more. This is one part of a sample in which strong results are shown more often than they occur.

Sequence of Lysine--tRNA ligase (Plasmodium falciparum (isolate 3D7)) (Q8IDJ8 1-583): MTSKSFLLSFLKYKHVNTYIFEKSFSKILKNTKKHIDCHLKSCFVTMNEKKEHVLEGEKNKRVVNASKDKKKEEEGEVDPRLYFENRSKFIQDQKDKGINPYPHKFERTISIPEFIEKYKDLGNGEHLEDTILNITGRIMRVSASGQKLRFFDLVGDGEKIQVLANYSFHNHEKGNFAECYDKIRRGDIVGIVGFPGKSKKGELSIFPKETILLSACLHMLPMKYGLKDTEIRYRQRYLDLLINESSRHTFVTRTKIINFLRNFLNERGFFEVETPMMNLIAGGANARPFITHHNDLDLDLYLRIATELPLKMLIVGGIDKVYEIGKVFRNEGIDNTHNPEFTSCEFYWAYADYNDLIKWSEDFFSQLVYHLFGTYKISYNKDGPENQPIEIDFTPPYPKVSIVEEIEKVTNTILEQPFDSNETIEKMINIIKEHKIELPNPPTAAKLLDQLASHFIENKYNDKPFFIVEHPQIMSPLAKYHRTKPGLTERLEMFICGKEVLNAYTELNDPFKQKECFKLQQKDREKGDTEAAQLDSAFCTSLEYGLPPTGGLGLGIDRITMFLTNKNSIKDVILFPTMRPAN

This assay has as its target Lysine--tRNA ligase (Plasmodium falciparum (isolate 3D7)) (UniProt Q8IDJ8). In words: Pf-KRS-1 (Lysyl-RNA Synthetase-1, KRS-1, cytosolic KRS) from Plasmodium falciparum. Inhibitor assay, 384 well plate, luminescence read. The format is functional. Also noted: scale not given: in the data most compounds retested in dose-response had high values. As to conditions: 30 µM.
On to `Cc1ccoc1C(=O)N1CC[C@H]2OCC[C@@]2(COCc2ccncc2)C1`, for which the Percent Effect came out at 6.75%. The value for `CC(C)c1ncc2c(n1)CN(CC1CCCCO1)CC2` (configuration not stated) was 2.58%; that for `CC(CCc1ccccc1)NC(=O)Nc1cnn(CC(N)=O)c1` (configuration not stated) was 2.54%; that for `Cn1cc(NC(=O)NCc2ccsc2)ccc1=O` was 73.2%. As to `CN(C)C(=O)N1C[C@@H]2CC[C@H](C1)N(Cc1nnc(C3CC3)o1)C2`, the Percent Effect stood at 1.65%.

`O=C(N1CCCO1)[C@@]12CCO[C@@H]1CCN(Cc1ccccc1)C2`: the Percent Effect was 4.7%. For `CC/C=C(\C)CN1CCC(CNC(=O)c2c[nH]c(=O)c(Cl)c2)C1` (configuration not stated), the Percent Effect was -1.78%. In the case of `N#Cc1cc2c(=O)n(CC(O)Cc3ccccc3)ccc2[nH]c1=O` (configuration not stated), the Percent Effect stood at 4.36%.

In the case of `Cc1cccc(CN2C[C@H](NS(C)(=O)=O)[C@@H]3OCCC[C@@H]32)n1`, the Percent Effect was determined as 0.332%. Turning to `CNc1nc2c(s1)C(c1c(F)cccc1Cl)CC(=O)N2` (configuration not stated), the Percent Effect was 70%. As to `Cn1cc(NC(=O)N2CCC2c2ccccc2)ccc1=O` (configuration not stated), the Percent Effect is 20.1%. In the case of `O=C(c1cocn1)N1C[C@H]2CCC[C@@]2(COCc2cccnc2)C1`, the Percent Effect was 2.44%. `Cc1cc(=O)n(C)cc1NC(=O)Cc1cc(F)ccc1F`: the Percent Effect was determined as 69.1%.

As for `O=S1(=O)C[C@@H]2[C@H](C1)N(Cc1ccoc1)CCN2Cc1ccncc1`, the Percent Effect came to 8.97%.

With `CCC(Cn1ccc2[nH]c(=O)c(C#N)cc2c1=O)OC` (configuration not stated), the Percent Effect was determined as 34.1%.

Consider `COCCNC(=O)[C@H]1C[C@@H]2CCN(CCc3ccccc3)C[C@@H]2O1`, for which the Percent Effect is 1.68%.

Turning to `COCCN1CCC(CNC(=O)c2c[nH]c(=O)c(Cl)c2)CC1`, the Percent Effect was 2.11%. For the molecule `Cn1cccc1C(=O)N1C[C@H](OCC2CCOCC2)[C@H]2COC[C@H]21`, the Percent Effect amounted to 3.49%. On to `CC(C)CN1Cc2nc(N3CCCC3)ncc2C1=O`, for which the Percent Effect came out at 6.16%. For the molecule `Cn1ncc2c1NC(=O)CC2c1ccccc1Cl` (configuration not stated), the Percent Effect came out at 6.28%.

Turning to `Cn1nc2c(cc1=O)CN(Cc1nc(-c3cccnc3)no1)CC2`, the Percent Effect is -1.07%.

In the case of `CNc1nc2c(s1)C(c1ccccc1Cl)CC(=O)N2` (configuration not stated), the Percent Effect came to 84.5%. Turning to `COCc1nc2cc(NCc3sc(C)nc3C)ccc2o1`, the Percent Effect came to 58.6%.

For `Cc1cc(CN2CCc3cncnc3C2)no1`, the Percent Effect came to 8.95%. Take `COc1ccc(CNC(=O)Nc2ccc(CN3CCOC3=O)cc2)cc1`: the Percent Effect was 0.788%. Regarding `CNc1nc2c(s1)C(c1ccc(Cl)cc1Cl)CC(=O)N2` (configuration not stated), the Percent Effect is 47.4%.

As to `CCCN(C(=O)c1cccnc1)c1nc2c(s1)CCc1c-2cnn1C`, the Percent Effect amounted to 44%. Take `Cc1ncc2c(n1)CN(CC1CCCCO1)CC2` (configuration not stated): the Percent Effect is 76.2%. For the molecule `c1cnc2c(-c3nccn3C[C@@H]3CCCN4CCCC[C@H]34)cccc2c1`, the Percent Effect is 1.5%.

On to `O=C1C[C@H]2[C@@H](CCN2C(=O)Cc2cccs2)N1Cc1ccncc1`, for which the Percent Effect is 3.5%. For `O=C([C@@H]1CCO[C@@H]2CCN(Cc3ccc(F)cc3)C[C@H]21)N1CCCCO1`, the Percent Effect was found to be 4.98%.

As for `O=C(c1ccc(=O)[nH]n1)N1CCCC1C1CCCC1` (configuration not stated), the Percent Effect worked out at 9.62%. Consider `O=C(NCC1CC1)[C@@H]1CC[C@@H]2[C@@H](CCN2Cc2ccco2)O1`, for which the Percent Effect was -0.532%. As to `CN(C)C(=O)[C@@H]1C[C@@H]2CCN(C3CCOCC3)C[C@H]2O1`, the Percent Effect came out at 1.18%. The value for `CC1(C)CC(N2Cc3nc(N)ncc3C2=O)CC(C)(C)N1` was 1.77%; that for `CC(=O)N1CCO[C@@H]2CN(S(=O)(=O)C3CC3)CC[C@@H]2C1` was 2.76%. As for `CCc1ncc2c(n1)CN(CC1CCCCO1)CC2` (configuration not stated), the Percent Effect is 17.1%. On to `COCC(=O)N1C[C@H]2CCC[C@@]2(COC)C1`, for which the Percent Effect came out at 3.43%.

On to `CC(NC(=O)C1=NN(C)C(=O)CC1)c1ccc(Cl)cc1` (configuration not stated), for which the Percent Effect was 6.56%. `Cn1nc2c(cc1=O)CN(Cc1nc(C(C)(C)C)no1)CC2`: the Percent Effect was determined as 70.1%.

As for `Cc1cc(=O)n(C)cc1NC(=O)Cc1ccc(C(F)(F)F)cc1`, the Percent Effect was 1.6%. For the molecule `Cn1cc(NC(=O)NCc2ccoc2)ccc1=O`, the Percent Effect stood at 58.5%. The value for `O=C([C@H]1CN(Cc2cccnc2)C[C@H]2OCC[C@@H]12)N1CCCO1` was 2.79%; that for `COc1ccc(C2CCCN2c2nnc(C)s2)c(OC)c1` (configuration not stated) was -1.09%. On to `CC(NC(=O)C1=NN(C)C(=O)CC1)c1ccc(Cl)cc1Cl` (configuration not stated), for which the Percent Effect was 57.8%. Then `COC(=O)c1ccc2ccn(CC3CCCCO3)c(=O)c2c1` (configuration not stated), with 78.6%.

Consider `COc1ccc(CC(=O)N2CC[C@@H]3CN(C)S(=O)(=O)[C@@H]3CC2)cc1`, for which the Percent Effect came to 3.63%. On to `CC(C)CN1Cc2nc(N3CCC(O)CC3)ncc2C1=O`, for which the Percent Effect is 4.55%.

In the case of `O=C(N1CCCO1)[C@@]12CCO[C@@H]1CCN(Cc1cccnc1)C2`, the Percent Effect is 0.613%. Turning to `Fc1ccccc1CN1C[C@@H]2OCCN(c3ncccn3)[C@@H]2C1`, the Percent Effect came to -1.46%. As to `CN1C[C@H]2CNC[C@@]2(C(=O)N2CCN(c3ncccc3C#N)CC2)C1`, the Percent Effect came out at 4.21%. As to `COCCN1CCO[C@H]2CN(Cc3cccc(C)n3)C[C@H]21`, the Percent Effect turned out to be 2.71%. Then `O=c1c(CN2CC3CCCN3C[C@@H]2CCO)coc2ccc(Cl)cc12` (some centres not stated), with 0.683%; and `COCCn1cc(NC(=O)C(C)CCc2ccccc2F)ccc1=O` (configuration not stated), with 34.2%. For `CCN(Cc1cccc(F)c1)c1ccc2nnnn2n1`, the Percent Effect came out at 50.8%. `Cc1nnc(NC(=O)NCc2ccoc2)s1`: the Percent Effect came out at 0.941%. Then `O=C(c1ccncc1)N1C[C@@H]2CC[C@H](C1)N(C(=O)C1CCCC1)C2`, with -0.475%. `Cc1nnsc1CN1C[C@H]2CC[C@@H]1CN(Cc1ccccc1)C2`: the Percent Effect worked out at 2.23%. Regarding `O=C(c1cscn1)N1CC[C@@H]2[C@@H]1CCN2C1CCOCC1`, the Percent Effect stood at 1.62%. Turning to `COCC(=O)N1CCN(S(=O)(=O)c2ccccc2)[C@H]2CS(=O)(=O)C[C@H]21`, the Percent Effect is 2.66%. `O=C1CC[C@]2(CC[C@@H](NCc3ccc4c(c3)OCO4)CC2)N1`: the Percent Effect is -2.96%. For the molecule `CCOCC1CN(Cc2ccc(OC)cc2)Cc2nn(C)cc21` (configuration not stated), the Percent Effect came to -4.8%. In the case of `COc1ccccc1C1CC(=O)Nc2c1c(=O)[nH]n2C1CCCC1` (configuration not stated), the Percent Effect turned out to be 5.39%. For the molecule `CCn1ncnc1C1CC(=O)NCc2nc(N3CCOCC3)sc21` (configuration not stated), the Percent Effect is 0.366%. `O=C1CC(c2ccccc2C(F)(F)F)c2sc(N3CCOCC3)nc2N1` (configuration not stated): the Percent Effect was determined as 82.6%. Then `CC(C)CS(=O)(=O)N1C[C@H]2C[C@H](C(=O)Nc3cccnc3)[C@@H](C1)O2`, with -0.957%; and `CC(C)n1nc2c(cc1=O)CN(CC1CCCCO1)CC2` (configuration not stated), with 11.8%. With `COCCn1cc(NC(=O)NC(C)CCc2ccccc2)ccc1=O` (configuration not stated), the Percent Effect was 64.7%. For the molecule `COCC(=O)N1CC[C@H]2[C@H]1CCN2CC(C)C`, the Percent Effect is 7.19%. As for `Cn1ncc2c1NC(=O)CC2c1c(F)cccc1Cl` (configuration not stated), the Percent Effect came out at 2.46%. The value for `O=C(c1ccc[nH]1)N1C[C@H](OCc2ccccn2)[C@H]2COC[C@H]21` was -1.37%. With `CC(O)CCn1ccc2[nH]c(=O)c(C#N)cc2c1=O` (configuration not stated), the Percent Effect is 58.6%.

On to `Cc1cccc(-c2noc(CN3CCc4nn(C)c(=O)cc4C3)n2)c1`, for which the Percent Effect was 68.9%.

Take `Cc1cc(Br)c(O)c(-c2nc(N3CCOCC3)sc2C)c1`: the Percent Effect was 2.13%. Take `O=C([C@H]1COC[C@H]2CN(c3ccncn3)C[C@H]21)N1CCCC1`: the Percent Effect is -3.71%. Take `O=c1[nH]nc(-c2cccs2)c2sc(N3CCOCC3)nc12`: the Percent Effect was 7.56%. As to `CCCN(C(=O)c1cnccn1)c1nc2c(s1)CCc1c-2cnn1C`, the Percent Effect is 10.8%.

With `COc1ccc(C2CC(=O)Nc3nc(N4CCOCC4)sc32)cc1` (configuration not stated), the Percent Effect came out at 82.2%.

For the molecule `Cc1ncsc1CN1C[C@H](C(=O)N2CCCO2)[C@@H]2CCO[C@@H]2C1`, the Percent Effect was 0.217%. In the case of `COc1cccc(-c2ncc(CN3C[C@@H]4CC[C@H](C3)N(C)C4=O)s2)c1`, the Percent Effect was determined as -4.12%. In the case of `COCCN1CCO[C@@H]2CN(Cc3ccc(C)o3)C[C@@H]2C1`, the Percent Effect stood at 3.96%. `N#Cc1cc2c(=O)n(CC(O)C(F)(F)F)ccc2[nH]c1=O` (configuration not stated): the Percent Effect was 27.3%.

Regarding `O=C1CO[C@@H]2CN(Cc3nccs3)C[C@H]2N1Cc1ccncc1`, the Percent Effect stood at 3.56%. For `COCCN1C(=O)CO[C@H]2CN(Cc3ccccc3Cl)C[C@@H]21`, the Percent Effect came out at 3.69%. As for `COc1cccc(C2SCC(=O)Nc3n[nH]cc32)c1OC(C)C` (configuration not stated), the Percent Effect worked out at 1.84%. Take `COc1cccc(CNCc2ccnc(N3CCOCC3)c2)c1OC`: the Percent Effect is 5.86%. In the case of `CC(C)=CCN1C(=O)[C@H]2CC[C@@H]1CN(C(=O)CCc1n[nH]c(C)c1C)C2`, the Percent Effect is -4.7%. As for `O=C(c1cccnc1)N1C[C@H]2CN(Cc3cccc(F)c3)C(=O)[C@H]2C1`, the Percent Effect is 7.87%. Then `CNc1nc2c(s1)C(c1ccc(F)cc1Cl)CC(=O)N2` (configuration not stated), with 82%; and `CCCN1CCN(C(=O)c2cc3ccccc3cn2)[C@H]2CS(=O)(=O)C[C@H]21`, with 4.93%. Turning to `O=C1CC(c2ccccc2F)c2c(n3ccsc3nc2=O)N1` (configuration not stated), the Percent Effect was found to be 6.5%. `CNc1nc2c(s1)C(c1c(Cl)cccc1Cl)CC(=O)N2` (configuration not stated): the Percent Effect is 35.2%. For `CC(C)(C)n1ncc2c1NC(=O)CC2c1c(F)cccc1F` (configuration not stated), the Percent Effect was determined as 5.99%. Turning to `CCCn1cc(NC(=O)c2ccc(NC(=O)NC3CC3)cc2)ccc1=O`, the Percent Effect turned out to be 3.05%.

On to `CCn1nc2c(cc1=O)CN(CC1CCCCO1)CC2` (configuration not stated), for which the Percent Effect was determined as -3.92%. Then `CCCn1cc(NC(=O)c2ccc(S(C)(=O)=O)cc2)ccc1=O`, with 79.3%; and `CCC(=O)N1CC[C@H]2C(=O)N(Cc3ccc(OC)cc3)CCO[C@H]2C1`, with 4.55%. As to `CNc1nc2c(s1)C(c1cccc(F)c1F)CC(=O)N2` (configuration not stated), the Percent Effect came to 50.5%.

For the molecule `Cc1cccc(C(=O)N2CC[C@H]3C[C@@H](C)O[C@@H]3C2)n1`, the Percent Effect turned out to be 1.1%. The value for `Cn1ccnc1NC[C@@H]1CCC[C@@H]2CN(CC3CC3)C[C@@H]21` was 9.69%. `COc1cccc(C2SCC(=O)Nc3ccsc32)c1OC` (configuration not stated): the Percent Effect stood at 1.9%. With `CO[C@H]1CCN(C2CCC2)[C@@H]2CN(Cc3ccncc3)C[C@H]12`, the Percent Effect amounted to 3%.
